Paper PMC5540273 (PLoS ONE, 2017)

Columns and labels:
Conditions in all cases: concentration: 1 μM,replicates: in singlicate; n = 1
CAMK1 = test system: CAMK1
CAMK2A = test system: CAMK2A
CAMK2B = test system: CAMK2B
CAMK2D = test system: CAMK2D
CAMK2G = test system: CAMK2G
CAMK4 = test system: CAMK4
CAMKK1 = test system: CAMKK1
CAMKK2 = test system: CAMKK2
CASK = test system: CASK
CDC2L1 = test system: T1, CDC2L1
T1 construct: gene CDK11B

CDC2L2 = test system: CDC2L2
CDC2L5 = test system: T2, CDC2L5
T2 construct: gene CDK13

CDK11 = test system: T3, CDK11
T3 construct: gene CDK19

CDK2 = test system: CDK2
CDK3 = test system: CDK3
CDK4-cyclinD1 = test system: CDK4-cyclinD1
CDK4-cyclinD3 = test system: CDK4-cyclinD3
CDK4 = test system: CDK4
CDK5 = test system: CDK5
CDK7 = test system: CDK7
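Further: KINOMEscan kinase panel screen.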

Structure (SMILES) | %Inh (CAMK1) | %Inh (CAMK2A) | %Inh (CAMK2B) | %Inh (CAMK2D) | %Inh (CAMK2G) | %Inh (CAMK4) | %Inh (CAMKK1) | %Inh (CAMKK2) | %Inh (CASK) | %Inh (CDC2L1) | %Inh (CDC2L2) | %Inh (CDC2L5) | %Inh (CDK11) | %Inh (CDK2) | %Inh (CDK3) | %Inh (CDK4-cyclinD1) | %Inh (CDK4-cyclinD3) | %Inh (CDK4) | %Inh (CDK5) | %Inh (CDK7)
C[C@@H](Oc1cc(-n2cnc3ccc(-c4ccncc4)cc32)sc1C(N)=O)c1ccccc1Cl [GSK483724] | 40% | 15% | 0% | 31% | 37% | 0% | 34% | 59% | 14% | 0% | 7% | 0% | 73% | 30% | 36% | 0% | 0% | 27% | 1% | 0%
FC(F)(F)c1cc(Br)cc(Nc2nccc(-c3cnn4ncccc34)n2)c1 [GW810578] | 23% | 0% | 6% | 21% | 28% | 0% | 45% | 59% | 22% | 0% | 7% | 0% | 0% | 39% | 73% | 16% | 52% | 8% | 37% | 98.9%
COC(=O)c1cccc(NC(=O)NC2CCN(c3ccnc(NCc4ccc(F)cc4)n3)CC2)c1 [GSK1379860] | 0% | 0% | 0% | 0% | 1% | 0% | 0% | 0% | 0% | 0% | 0% | 0% | 12% | 0% | 9% | 0% | 0% | 0% | 2% | 0%
Cc1cccc(-c2nc(Nc3ccncc3)c3sccc3n2)n1 [GW869641] | 24% | 3% | 9% | 14% | 18% | 0% | 11% | 23% | 21% | 6% | 0% | 11% | 8% | 3% | 0% | 0% | 24% | 23% | 14% | 44%
CS(=O)c1ccc(-c2coc3ccc(-c4n[nH]c(=O)o4)cc23)cc1 (stereo not shown) | 0% | 5% | 16% | 6% | 3% | 0% | 7% | 12% | 26% | 0% | 0% | 36% | 96.9% | 0% | 4% | 0% | 0% | 10% | 0% | 38%
COc1cc2ncn(-c3cc(OCC4CCCCC4)c(C(N)=O)s3)c2cc1OC [GSK204559] | 13% | 0% | 0% | 5% | 33% | 0% | 12% | 26% | 19% | 0% | 6% | 0% | 12% | 0% | 21% | 0% | 0% | 8% | 0% | 86%
CN1CCN(CCNc2nc3cc(Oc4ccc(NC(=O)Nc5cc(C(F)(F)F)ccc5F)cc4)ccc3[nH]2)CC1.Cl.Cl [GW768504] | 15% | 0% | 0% | 0% | 0% | 20% | 0% | 0% | 16% | 0% | 7% | 0% | 47% | 0% | 6% | 0% | 0% | 2% | 0% | 96.6%
Cn1ccc2ncnc(Oc3ccc(NC(=O)Nc4ccnc(C(F)(F)F)c4)c(Cl)c3)c21 | 0% | 0% | 0% | 13% | 25% | 0% | 13% | 7% | 0% | 0% | 0% | 20% | 98% | 0% | 0% | 0% | 0% | 0% | 0% | 1%
COc1cccc(CNC(=O)NC2CCN(c3ccnc(Nc4cc(OC)c(OC)c(OC)c4)n3)C2)c1 (stereo not shown) [GSK1379765] | 35% | 0% | 0% | 0% | 19% | 0% | 16% | 14% | 0% | 0% | 25% | 0% | 22% | 0% | 8% | 4% | 0% | 14% | 0% | 0%
CCCC(=O)Nc1n[nH]c2ncccc12 [SB-601436] | 0% | 13% | 0% | 0% | 0% | 0% | 0% | 0% | 0% | 0% | 0% | 0% | 0% | 0% | 1% | 0% | 0% | 0% | 0% | 0%
Cc1ccc2c(-c3ccnc(Nc4ccc(C(F)(F)F)cc4)n3)cnn2n1 [GW819776] | 0% | 0% | 0% | 0% | 0% | 0% | 19% | 0% | 21% | 0% | 0% | 0% | 0% | 15% | 13% | 0% | 0% | 16% | 0% | 47%
CN(c1ccccc1CNc1nc(Nc2ccc3c(c2)CC(=O)N3)ncc1C(F)(F)F)S(C)(=O)=O | 0% | 22% | 18% | 0% | 59% | 0% | 58% | 64% | 0% | 0% | 0% | 0% | 0% | 58% | 55% | 0% | 34% | 0% | 83% | 67%
CS(=O)(=O)Nc1ccc(-c2ccnc3[nH]ccc23)cc1 [GSK993273] | 36% | 6% | 7% | 16% | 24% | 0% | 8% | 0% | 21% | 0% | 0% | 0% | 45% | 0% | 15% | 0% | 0% | 0% | 0% | 37%
CSc1nccc(-c2c(-c3ccc(F)cc3)ncn2CCCN2CCOCC2)n1.Cl [SB-217146] | 6% | 0% | 0% | 0% | 0% | 0% | 0% | 0% | 0% | 0% | 0% | 0% | 0% | 0% | 0% | 0% | 0% | 16% | 0% | 12%
CC(C)c1nc(-c2cccc(NS(=O)(=O)c3ccccc3)c2)c(-c2ccnc(Nc3ccc4c(c3)CN(C)CC4)n2)s1 [GSK1649598] | 57% | 0% | 0% | 22% | 28% | 0% | 29% | 23% | 14% | 15% | 24% | 92.7% | 0% | 99.3% | 99.6% | 65% | 44% | 93.7% | 87% | 78%
Cn1ccc2ncnc(Oc3ccc(NC(=O)Nc4cccc(C(F)(F)F)c4)c(F)c3)c21 | 0% | 6% | 8% | 6% | 10% | 15% | 18% | 19% | 0% | 19% | 0% | 33% | 99.3% | 7% | 39% | 16% | 0% | 0% | 10% | 68%
CS(=O)(=O)c1cccc(CNc2nc(Nc3ccc4c(c3)[C@@H]3C[C@@H]4CNC3=O)ncc2C(F)(F)F)c1 | 1% | 0% | 0% | 0% | 0% | 0% | 41% | 15% | 0% | 0% | 0% | 2% | 0% | 46% | 33% | 97.1% | 96.4% | 60% | 82% | 94%
Cn1ccc2ncnc(Oc3ccc(NC(=O)Nc4cc(C(C)(C)C)on4)c(Cl)c3)c21 | 17% | 100% | 100% | 4% | 14% | 0% | 6% | 22% | 0% | 0% | 4% | 26% | 100% | 12% | 2% | 0% | 2% | 2% | 0% | 55%
c1ccc(Oc2ccc(Nc3ccnc4ccc(-c5ccccn5)cc34)cc2)cc1 [GW407034] | 1% | 0% | 0% | 7% | 16% | 0% | 0% | 9% | 8% | 0% | 0% | 0% | 12% | 0% | 15% | 0% | 12% | 0% | 93.1% | 0%
O=C1NCCc2[nH]c(-c3ccncc3)cc21 | 13% | 9% | 10% | 0% | 0% | 0% | 0% | 0% | 0% | 0% | 0% | 38% | 22% | 1% | 13% | 21% | 36% | 27% | 29% | 71%
